# IL1B NFkB inh = blocks IL-1B driven NFkB nuclear translocation in HUVEC cells; actives 0.43% (n = 94,000); AID 796; HUVEC IL-1B NFkB p65 nuclear translocation imaging; inhibition, % at 2 µM;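 active = inhibition above about 30% together with a positive call from visual inspection of the well image, limit read from the data; inconclusive = inhibition above a set limit but visual check negative; inactive = inhibition not above a set limit, visual check negative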;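 also: nuclear over cytoplasmic p65 intensity ratio measured by imaging; 0% = IL-1B stimulated DMSO wells and 100% = unstimulated DMSO wells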
# VCAM1 TNFa inh = reduces TNF alpha induced VCAM1 expression in HUVEC; inhibition, % at 2 µM; AID 802; HUVEC TNFa-induced VCAM-1 immunofluorescence, high-content imaging; actives 0.48% (n = 95,000);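 active = inhibition above the batch mean plus 3 SD, with images confirmed as a hit by eye, cut at about 37% in these data; inconclusive = inhibition above that limit but hit not confirmed in images; inactive = inhibition not above that limit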;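 also: 0% = TNF-stimulated DMSO wells and 100% = unstimulated control wells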
# HUVEC tox IL1B = toxic to HUVEC cells under IL-1B stimulation; HUVEC cell count loss, Hoechst imaging, IL-1B stimulated; cell count reduction, % at 2 µM; actives 0.41% (n = 94,000);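 active = cell count reduction more than 3 SD above the screen-wide mean, cut at about 70% in these data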;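 also: normalized per plate to untreated control cells as the no-loss baseline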
# cytoskel mod = alters cytoskeleton assembly in HUVEC cells | HUVEC TNFa F-actin phalloidin imaging, high content | inhibition, % at 2 µM | actives 0.18% (n = 91,000);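 active = inhibition above the batch mean plus 3 SD and confirmed as a hit by visual image inspection, cut at about 30% in these data, passing the limit was not always enough; inconclusive = above the inhibition threshold but rejected on visual inspection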
# NFkB transloc pot = enhances IL-1B driven NFkB nuclear translocation; HUVEC IL-1B NFkB p65 nuclear translocation imaging; activation, % at 2 µM; actives 0.3% (n = 94,000); AID 819;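 active = activation above 40%, about the mean plus 3 SD, also judged a hit on visual image review; inconclusive = activation above 40% but not a hit on visual review; inactive = activation not above 40% and no visual hit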;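 also: percent activation is computed from the nuclear over cytoplasmic p65 intensity ratio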
# HUVEC tox TNFa = HUVEC cytotoxicity counter-screen, TNF alpha stimulated. HUVEC TNFalpha-stimulated, Hoechst cell count, imaging. cell count reduction, % at 2 µM. actives 0.17% (n = 93,000);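 active = cell count reduction exceeding the screen mean by over 5 SD, scaled to untreated wells per plate, cut at about 78% in these data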;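 also: cells counted after 24 h of TNF alpha exposure following the 1 h pretreatment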
# * = called active by the depositor; ? = inconclusive; . = not tested or not shown. An excerpt weighted towards active compounds, which were near 1.6% of everything screened.
SMILES,IL1B NFkB inh,VCAM1 TNFa inh,HUVEC tox IL1B,cytoskel mod,NFkB transloc pot,HUVEC tox TNFa
COc1ccc(Cl)c(NC(=O)Nc2c(C)n(-c3ccccc3)c(=O)n2C)c1,-13,94*,-2,-5,13,9
COC(=O)c1ccc(-n2cncn2)c(F)c1,0,2,-35,-9,0,6
COc1ccc(S(=O)(=O)N(C)CC(=O)Nc2ccc3c(c2)OCO3)cc1OC,7,4,81*,9,-7,-14
O=C(c1cccs1)N1CCN(C(=O)C(c2ccccc2)c2ccccc2)CC1,40*,4,0,-6,-40,5
O=C(O)CCC(=O)Nc1ccc(C(=O)N2CCCCC2)cc1,-1,15,88*,12,1,-23
Cc1sc(NC(=O)CSc2nc(N)n(CC(=O)c3ccccc3)n2)c(C#N)c1C,1,2,16,-23,-1,-6
CCOC(=O)CCCNC(=O)COC(=O)c1ccc(O)cc1,4,25,-2,-15,-4,-5
CCC(=O)Nc1nnc(SCC(=O)c2ccc3c(c2)Cc2ccccc2-3)s1,-5,-2,-25,4,5,3
Cc1cc(Nc2ccccc2)n(C(=O)c2ccc(Cl)cc2)n1,-4,9,-3,15,4,-32
OC1(c2cccc(C(F)(F)F)c2)CCN(c2ncnc3c2[nH]c2ccc(F)cc23)CC1,-6,54*,-33,7,6,-11
CCCC(C)NS(=O)(=O)c1ccc(OC)c(C)c1 (stereo not drawn),20,-1,28,7,-20,-5
O=C(OCn1ncc(Br)c(Br)c1=O)c1c(F)cccc1F,89*,74*,32,26,-89,17
COC(=O)c1cc(OC)c(OC)cc1NC(=S)N1CCN(C)CC1,-1,6,73*,-16,1,2
COc1ccc(S(=O)(=O)NC(CC(=O)NCc2ccco2)C(C)C)cc1 (stereo not drawn),.,?,.,?,.,100*
COc1ccc(N2CCN(C(=O)C(C)(C)Oc3ccc(Cl)cc3)CC2)cc1,16,-22,36,-29,-16,78*
CO/N=C\C(=N\Nc1ccc(OC)cc1)C(=O)c1ccccc1,-16,21,-4,-2,16,-18
COc1ccc(NC2CCN(C3CC(=O)N(c4ccc(F)c(Cl)c4)C3=O)CC2)cc1 (stereo not drawn),-18,-3,-24,7,17,-3
O=C(c1cccs1)N1CCN(S(=O)(=O)N2CCCCC2)CC1,7,21,92*,0,-7,-1
COc1ccc(CCNc2nnc(Sc3nnnn3-c3ccccc3)s2)cc1OC,-10,87*,-15,9,10,36
Cc1cc(NC(=O)CSc2nc(-c3cccs3)cc(C(F)(F)F)n2)no1,-6,53*,-42,-10,6,21
Cc1ccnc(SCCn2c(N3CCOCC3)nc3c2c(=O)n(C)c(=O)n3C)n1,4,-9,37,9,-4,-5
O=C(c1cccs1)N1CCN(S(=O)(=O)c2ccccc2)CC1,10,16,22,.,-10,-40
COC(=O)c1ccc(-n2nnnc2SCC(=O)N2CCCCC2)cc1,0,?,-10,-14,-1,100*
CS(=O)(=O)N(CC(=O)N1CCN(c2ccccc2)CC1)c1ccccc1Cl,-4,12,-36,-10,4,-29
O=C/C(=C\Nc1ccc(Cl)cn1)c1nc2ccccc2o1,4,2,-9,-17,-4,0
SMILES,IL1B NFkB inh,VCAM1 TNFa inh,HUVEC tox IL1B,cytoskel mod,NFkB transloc pot,HUVEC tox TNFa
Cc1cccc(NC(=O)c2sccc2-n2cccc2)c1C,.,12,.,-9,.,-23
CCc1cccc(CC)c1N(COC)C(=O)Cn1nnc2ccccc21,15,-11,1,-11,-15,-8
Clc1cccc(Cl)c1CO/N=C/c1c(-c2ccccc2)nc2n1CCS2,11,10,-4,.,-11,-22
Cc1ccc(S(=O)(=O)Cn2nnnc2C(C(C)C)N2CCN(C(=O)c3ccco3)CC2)cc1 (stereo not drawn),-44,-8,-11,-28,44*,2
CC(=O)NC(Cc1ccc(C)cc1)C(=O)NC1CCN(C(=O)c2cnccn2)CC1 (stereo not drawn),-43,-2,-17,-12,43*,2
CCCc1cc(=O)[nH]c(Nc2ccc(O)cc2)n1,-9,0,-7,.,9,-37
CCS(=O)(=O)N1CCC(C(=O)c2ccc(Cl)cc2)CC1,1,7,2,11,-1,-7
CCCn1c(=O)c2ccccc2n2c(SCC(=O)NCc3cccs3)nnc12,-3,23,6,79*,3,-22
Cc1ccc(C2/C(=C(\O)c3cnn(-c4ccccc4)c3C)C(=O)C(=O)N2CCN(C)C)o1 (stereo not drawn),-2,39,11,-10,2,91*
Cc1ccc(Oc2ccc(-c3nc(N)nc(N)n3)cc2)cc1,97*,-2,86*,-4,-97,2
COC(=O)c1ccc(-n2nnnc2SCC(=O)Nc2ccccc2C(=O)OC)cc1,-2,14,-8,-10,2,-9
N#Cc1cc2c(nc1SCC(=O)N1CCCCC1)CCCC2,0,52*,26,7,0,19
Cc1cc(Cl)c(OCCCSc2nc(C)cc(=O)[nH]2)c(Br)c1,10,-14,90*,14,-10,-4
Cc1cc(C)n2c(SCc3ccc(Cl)cc3Cl)nnc2n1,6,-10,-17,15,-6,-15
Cc1c(C)c2c(C)[nH]nc2oc1=O,14,2,76*,26,-14,-16
Cc1csc(Sc2nc3c(c(=O)[nH]c(=O)n3C)n2Cc2ccccc2Cl)n1,31*,17,16,-16,-31,2
O=C(c1ccsc1)N1CCN(C(=O)c2cccs2)CC1,1,13,78*,-23,-1,-12
CCOc1ccc(OCc2ccc(C(=O)N3N=C(C(F)F)CC3(O)C(F)F)o2)cc1 (stereo not drawn),-45,-3,-16,26,45*,-20
O=C1CC(c2ccccc2)Cc2nc3ncnn3cc21 (stereo not drawn),18,60*,13,29,-18,41
Cc1nnc2sc(-c3ccc(NC(=O)CSc4ccc(Cl)cc4)cc3)nn12,-32,7,29,-5,32,-9
Cc1cccc(Cn2c(Sc3nc(C)cs3)nc3c2c(=O)[nH]c(=O)n3C)c1,4,-8,2,-1,-4,-9
CCOC(=O)c1cnc(-n2nc(C)cc2C)nc1NCc1ccccc1,-20,92*,-53,-49,20,76
COc1ccc([N+](=O)[O-])cc1NC(=S)Nc1ccccc1,-3,-30,-18,-10,3,-12
Nc1ccc2nc(-c3ccc(N)c(Cl)c3)[nH]c2c1,-7,-32,-18,46*,7,-10
O=C(O)Cc1ccc(C(=O)c2ccc(Cl)cc2)s1,-1,-21,7,-13,1,-7
CCOC(=O)C1CCCN(S(=O)(=O)c2ccccc2)C1 (stereo not drawn),-9,25,-4,17,9,-8
O=c1c2ccccc2nc(/C=C/c2cccc([N+](=O)[O-])c2)n1CCCO,-2,-4,5,-11,1,-16
